Bioassay records as filed in PubChem BioAssay.
An excerpt weighted towards active compounds, which were near 10% of everything screened.
HEK cytotox: cytotoxic compounds in HEK 293 cells | HEK 293 viability, ATP luminescence (CellTiter-Glo), 48-72 h | Potency, µM (doses to about 115 µM), for the others: at the highest dose activity change, negative = cytotoxicity, usual class: inhibitors | 94,000 tested, 6.6% active | AID 1345083; further: nearly all actives have a fitted effect of over 60% in size
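Cytotoxicity was scored by loss of ATP-coupled luminescence (CellTiter-Glo) in HEK 293 cells. Compound treatment ran 48 or 72 hr at 37 degree Celsius, 5% CO2, 95% humidity.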
GPT2 inh: inhibitors of human GPT2 alanine aminotransferase | 100,000 tested, 0.25% active | Q8TD30 | Recombinant GPT2, coupled pyruvate oxidase/HRP Amplex Red fluorescence | Potency, µM (series often up to 57.7 µM), for inactives: at the top dose activity change, negative = inhibition, usual class: inhibitors; further: nearly all actives have a fitted effect of over 60% in size
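GPT2 10ng/uL, a-KG 250uM, L-Ala 2mM, HEPES pH7.5 + 0.0001% Tween; 30 min RT. Then Amplex mix (PO/HRP/ThPP), 30 min RT dark, fluorescence. AOA 50uM used as positive control.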
FLuc inh: blocks purified firefly luciferase enzyme activity; purified P. pyralis luciferase, luminescence, biochemical; Potency, µM (series often up to 115 µM), usual class: inhibitors; 76,000 tested, 2.5% active; AID 1347043; further: nearly all actives have a fitted effect of over 65% in size
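Cell-free enzyme assay, 10nM P. pyralis luciferase, luciferin and ATP each at 10uM. Inhibition profiled over a 6-point titration, read as luminescence.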
NIH3T3 tox: NIH 3T3 cell cytotoxicity; NIH 3T3 viability, CellTiter-Glo ATP luminescence, 48-72 h; Potency, µM (top dose mostly 96.7 µM), inactives show at the top dose activity change, negative = cytotoxicity, actives largely listed as inhibitors; 94,000 tested, 4.3% active; further: nearly all actives have a fitted effect of over 55% in size
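Cytotoxicity was measured by CellTiter-Glo ATP luminescence after 48 or 72 h compound exposure at 37 °C. Mouse NIH 3T3 fibroblasts were seeded at 400 cells/well and dosed by 23 nL pin transfer.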
NPR1 antag: blocks ANP-stimulated signaling of human Npr1 receptor; AID 1347048; 76,000 tested, 1.6% active; P16066; HEK293 hNpr1 GloSensor cGMP, ANP-stimulated luminescence; Potency, µM (doses to about 46.3 µM), for inactives: at the highest dose activity change, negative = inhibition, most hits filed as inhibitors; calls by dose curve; further: nearly all actives have a fitted effect of over 60% in size
Target sequence (P16066 whole entry, looked up): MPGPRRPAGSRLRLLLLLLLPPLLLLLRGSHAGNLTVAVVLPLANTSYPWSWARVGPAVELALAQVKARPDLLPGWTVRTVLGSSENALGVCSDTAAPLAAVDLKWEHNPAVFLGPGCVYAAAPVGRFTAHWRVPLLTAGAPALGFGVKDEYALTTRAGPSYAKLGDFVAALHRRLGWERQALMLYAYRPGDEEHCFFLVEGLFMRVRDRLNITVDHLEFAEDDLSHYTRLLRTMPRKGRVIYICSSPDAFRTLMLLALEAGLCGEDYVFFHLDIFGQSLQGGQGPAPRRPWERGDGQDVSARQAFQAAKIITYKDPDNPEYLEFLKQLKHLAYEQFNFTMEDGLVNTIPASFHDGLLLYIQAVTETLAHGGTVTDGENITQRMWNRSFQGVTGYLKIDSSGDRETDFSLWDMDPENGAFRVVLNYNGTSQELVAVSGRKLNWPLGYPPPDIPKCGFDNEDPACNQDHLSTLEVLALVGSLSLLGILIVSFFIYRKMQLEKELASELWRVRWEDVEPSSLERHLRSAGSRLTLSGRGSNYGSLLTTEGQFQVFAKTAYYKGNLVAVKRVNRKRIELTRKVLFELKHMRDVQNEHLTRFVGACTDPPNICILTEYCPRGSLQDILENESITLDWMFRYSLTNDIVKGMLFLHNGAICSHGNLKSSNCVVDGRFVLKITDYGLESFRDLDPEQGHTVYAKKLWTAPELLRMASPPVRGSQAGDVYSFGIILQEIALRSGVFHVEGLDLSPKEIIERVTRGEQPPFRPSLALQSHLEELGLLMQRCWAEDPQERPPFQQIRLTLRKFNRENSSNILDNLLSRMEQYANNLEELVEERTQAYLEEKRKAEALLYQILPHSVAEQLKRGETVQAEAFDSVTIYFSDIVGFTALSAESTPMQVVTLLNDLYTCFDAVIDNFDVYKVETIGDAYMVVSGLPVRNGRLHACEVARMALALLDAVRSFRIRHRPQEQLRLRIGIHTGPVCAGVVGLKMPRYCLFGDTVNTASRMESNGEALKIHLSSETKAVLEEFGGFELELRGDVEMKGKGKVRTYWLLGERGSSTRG
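HEK293 cells stably expressing human Npr1 and cGMP GloSensor pGS-40F, loaded 2 h with 2% GloSensor reagent, given compound 30 min at room temperature. Luminescence read before and 20 min after 0.1 nM hNppA.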
* marks the source's active call; other numbers are inactive results; [ ] = remark or other dose. Unless noted, the call rests on the fitted dose curve; in most records, active means well fitted curve in the direction sought with a large enough effect; inconclusive means small, poorly fitted or top-dose-only effect, or another doubt; inactive means no such curve, though single readings can be large; an effect the other way counts as inactive or inconclusive. On the % scale 0 is the no-effect control and ±100 the full control effect; potency means the concentration at half of the fitted maximal effect.

CC(C)[C@@H]1CN(C(=O)c2cc(N3CCCCC3)ccc2Cl)C[C@H]1N(C)C was read as HEK cytotox 40µM*, GPT2 inh -21%, FLuc inh inactive, NIH3T3 tox inconclusive and NPR1 antag 0%.
For Cc1cc(C)cc(-c2ccc(CN3CCCC3C(=O)N3CCC(Cc4ccccc4)CC3)cc2)c1 (centres undefined) the results were HEK cytotox 20µM*, GPT2 inh 1% and NIH3T3 tox 11µM*.
COc1cccc(CC(=O)NCC23CCCC=C2N(CC2CC2)C(=O)CC3)c1 (centres undefined) was read as HEK cytotox inconclusive, GPT2 inh inactive and NIH3T3 tox inconclusive.
Screening CCOC(=O)NC1CCCN(Cc2cccc(-c3ccc(C)c(Cl)c3)c2)C1 (centres undefined) returned HEK cytotox 40µM*, GPT2 inh inactive and NIH3T3 tox inconclusive.
`COc1cccc(C(=O)N2CCC(N3C(=O)c4c(c(C)nn4-c4ccccc4)C3C3CC3)C2)c1` (centres undefined) gave HEK cytotox 35µM* and NIH3T3 tox inconclusive.
For CN(C)CCCC(=O)N1CCC2(CC1)CN([S+](C)(=O)[O-])Cc1ccccc1O2 the results were HEK cytotox 0%, GPT2 inh inactive and NIH3T3 tox -16%.
For C=CCOc1c(OC)ccc2c1CN(C1CCCC1)C(=O)CCN2CC(O)Cc1ccccc1 (centres undefined) the results were HEK cytotox 45µM* and NIH3T3 tox inconclusive.
Cn1c(C(=O)NCCc2ccccn2)nc2nc(-c3ccccc3)c(Cl)cc21 was read as HEK cytotox inconclusive, GPT2 inh inactive, FLuc inh 45µM*, NIH3T3 tox inconclusive and NPR1 antag -22%[70.6 µM].
CS(=O)(=O)c1ccc(-c2cnc([C@@H]3COCCN3Cc3ccc(Cl)cc3)[nH]2)cc1 was read as HEK cytotox 79µM*, GPT2 inh 4%[88.5 µM], FLuc inh inactive, NIH3T3 tox inconclusive and NPR1 antag -15%[70.6 µM].
Screening O=C(N1CCC(Cc2noc(-c3ccc(F)cc3)n2)C1)C1(c2ccccc2)CC1 (centres undefined) returned HEK cytotox 40µM*, GPT2 inh inactive and NIH3T3 tox inconclusive.
For Cc1nn(-c2ccccc2)c2c1C(C1CC1)N(C1CCN(C(=O)c3cccc(Cl)c3)CC1)C2=O (centres undefined) the results were HEK cytotox inconclusive and NIH3T3 tox -27%.
For O=C(O)CCn1ncc2cc(OCc3ccc(-c4cncnc4)cc3)ccc21 the results were HEK cytotox -26%[172 µM], GPT2 inh inconclusive, FLuc inh 50µM*, NIH3T3 tox 45µM* and NPR1 antag 3%[70.6 µM].
Screening Cc1ccc(C)c(C(=O)N2CCN(c3cc(-c4ccc(Cl)cc4)[nH]n3)CC2)c1 returned HEK cytotox 25µM*, GPT2 inh 0%, FLuc inh inactive, NIH3T3 tox inconclusive and NPR1 antag 14µM*.
For COCc1cccc(-c2n[nH]c3c2CC(=O)N(Cc2ccc(OC)cc2)C3)c1 the results were HEK cytotox inconclusive, GPT2 inh 3%[88.5 µM], FLuc inh inactive, NIH3T3 tox 25µM* and NPR1 antag -22%[70.6 µM].
Screening COCCNC(=O)c1cc(C2CC2)nc2c1c(C1CCCN1)nn2-c1ccccc1 (centres undefined) returned HEK cytotox 79µM*, GPT2 inh -2% and NIH3T3 tox inconclusive.
`COc1ccc(-c2cc(N3CCCN(C(=O)c4ccc(C)s4)CC3)n[nH]2)cc1` gave HEK cytotox 40µM*, GPT2 inh inconclusive, FLuc inh inconclusive, NIH3T3 tox inconclusive and NPR1 antag 0%.
Screening CCOc1ccc(NC(=O)c2nnn3cc(C)[nH]c(=O)c23)cc1 returned HEK cytotox 3%, GPT2 inh -2%, FLuc inh inconclusive, NIH3T3 tox -8% and NPR1 antag -4%.
Screening CCC(CC)n1c(=O)n(Cc2cc(C(C)C)no2)c2cc(C(=O)O)cnc21 returned HEK cytotox -23%, GPT2 inh 0%, FLuc inh inactive, NIH3T3 tox 79µM* and NPR1 antag 3%.
Cc1oc(C(O)c2cccc(O)c2)nc1C(=O)Nc1ccc(N2CCOCC2)cc1 (centres undefined) was read as HEK cytotox inconclusive, GPT2 inh -1%[88.5 µM], FLuc inh 5µM*, NIH3T3 tox inconclusive and NPR1 antag inconclusive.
COc1ccc(-c2[nH]ncc2CN2CCCCCNC(=O)CC2c2ccccc2)cc1 (centres undefined) was read as HEK cytotox inconclusive, GPT2 inh inactive, FLuc inh inactive, NIH3T3 tox inconclusive and NPR1 antag 4%.
For Cc1ccsc1-c1[nH]nc2ncc(-c3ccc(F)cc3)nc12 the results were HEK cytotox 71µM*, GPT2 inh -3%[88.5 µM], FLuc inh inactive, NIH3T3 tox inconclusive and NPR1 antag -10%[70.6 µM].
For CCn1nccc1C(=O)N1CCC2(CC1)CC(N(Cc1ccccc1)C1CC1)CCO2 (centres undefined) the results were HEK cytotox 45µM*, GPT2 inh inactive, FLuc inh inactive, NIH3T3 tox -21% and NPR1 antag -29%.
For CCOC(=O)C1(Cc2ccccc2C(F)(F)F)CCN(Cc2ccccn2)CC1 the results were HEK cytotox 40µM*, GPT2 inh inconclusive, FLuc inh inactive, NIH3T3 tox inconclusive and NPR1 antag -1%.
COc1ccc(Nc2cnc3ccc(-c4cccc(CO)c4)nn23)cc1OC was read as HEK cytotox inconclusive, GPT2 inh -2%[88.5 µM], FLuc inh inconclusive, NIH3T3 tox inconclusive and NPR1 antag -15%[70.6 µM].
For O=c1cc(-c2ccccn2)oc2c(Nc3cccnc3)nccc12 the results were HEK cytotox inconclusive, GPT2 inh inactive, FLuc inh inactive, NIH3T3 tox 11µM* and NPR1 antag 4%[70.6 µM].
For COCCCn1c(=O)c(C(=O)NCc2ccc(C(F)(F)F)cc2)nc2cccnc21 the results were HEK cytotox inconclusive, GPT2 inh inactive and NIH3T3 tox inconclusive.
COc1ccc(-c2cc(N3CCN(C(=O)c4c[nH]c5ccccc45)CC3)n[nH]2)cc1 was read as HEK cytotox inconclusive, GPT2 inh inactive, FLuc inh inactive, NIH3T3 tox 25µM* and NPR1 antag 0%.
Screening CC1=C[C@@H](CNC(=O)COc2ccccc2)[C@H](C(C)C)C[C@H]1CC(=O)NCCN1CCOCC1 returned HEK cytotox -18%, GPT2 inh 1%, FLuc inh inactive, NIH3T3 tox -20% and NPR1 antag -2%.
For O=C(c1ccccc1)N1CCC2(CC1)CCN(CCc1ccccc1)c1ccccc1O2 the results were HEK cytotox 40µM*, GPT2 inh inactive, FLuc inh inactive, NIH3T3 tox inconclusive and NPR1 antag -6%.
`O=C(c1ccccc1Cl)N1CCC(C(=O)N2CCC(c3nc4ccncc4[nH]3)C2)CC1` (centres undefined) gave HEK cytotox -3%, GPT2 inh -5% and NIH3T3 tox -15%.
